Laboratory results published in PubChem BioAssay (EPA / NIEHS).
Activity calls are given as the source filed them. Rule for the calls: active = hit-call score of the fitted dose curve at least 0.9, where 1 is the maximum; inactive = score below 0.9.

Assays:
[1] = read-out: Collagen III, COL3A1 (gene 1281); assay: BSK_hDFCGF_CollagenIII: BioMAP Diversity Plus: hDFCGF Assay for Collagen III Biomarker Activity (AID 2283056); conditions: primary human foreskin fibroblasts; actives raise or lower the signal
How it was run: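 ELISA readout of Collagen III in human dermal (foreskin) fibroblasts, taken 24 h post-treatment. Gain or loss relative to DMSO vehicle fitted in both directions.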

[2] = read-out: Epidermal growth factor receptor (EGFR), EGFR (gene 1956); assay: BSK_hDFCGF_EGFR: BioMAP Diversity Plus: hDFCGF Assay for Epidermal growth factor receptor (EGFR) Biomarker Activity (AID 2283057); conditions: primary human foreskin fibroblasts; actives raise or lower the signal
How it was run: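 Cell-based multiplexed assay in primary human foreskin fibroblasts. EGFR is read by ELISA 24 h after treatment and compared with DMSO controls.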

[3] = BSK_hDFCGF_Proliferation: Cell Proliferation Assessment in the BioMAP Diversity Plus: hDFCGF Assay (AID 2283059); conditions: primary human foreskin fibroblasts;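 note: curves fitted for both rise and fall of signal versus DMSO baseline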
How it was run: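 This proliferation readout used SRB total-protein staining of human foreskin fibroblasts […], normalized to DMSO with bidirectional curve fitting.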

[4] = read-out: Macrophage colony-stimulating factor (MCSF), CSF1 (gene 1435); assay: BSK_hDFCGF_MCSF: BioMAP Diversity Plus: hDFCGF Assay for Macrophage colony-stimulating factor (MCSF) Biomarker Activity (AID 2283060); conditions: primary human foreskin fibroblasts; actives raise or lower the signal
How it was run: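 M-CSF levels read by ELISA at 24 h post-dosing in human skin fibroblasts. Parallel cultures stained with SRB assessed cytotoxicity at the same time point; response fitted in both directions against the DMSO baseline.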

[5] = BSK_hDFCGF_SRB: Viability Assessment in the BioMAP Diversity Plus: hDFCGF Assay (AID 2283061); conditions: primary human foreskin fibroblasts;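 note: cells exposed to compound for 24 h before the read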
How it was run: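 Viability was read as total protein: after 10% TCA fixation, wells were stained with 0.1% sulforhodamine B and read at 560 nm. Primary human foreskin fibroblasts were dosed for 24 h, with bidirectional fitting versus DMSO.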

[6] = read-out: TIMP metallopeptidase inhibitor 1 (TIMP1), TIMP1 (gene 7076); assay: BSK_hDFCGF_TIMP1: BioMAP Diversity Plus: hDFCGF Assay for TIMP metallopeptidase inhibitor 1 (TIMP1) Biomarker Activity (AID 2283062); conditions: primary human foreskin fibroblasts; actives raise or lower the signal
How it was run: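 TIMP-1 measured by ELISA 24 h after chemical dosing of primary human skin fibroblasts, with gain or loss fitted relative to DMSO. Parallel SRB staining (560 nm) monitored overt cytotoxicity.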

[7] = read-out: Monokine induced gamma interferon (MIG), CXCL9 (gene 4283); assay: BSK_hDFCGF_MIG: BioMAP Diversity Plus: hDFCGF Assay for Monokine induced gamma interferon (MIG) Biomarker Activity (AID 2283063); conditions: primary human foreskin fibroblasts; actives raise or lower the signal
How it was run: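 Human primary foreskin fibroblasts in the hDFCGF system, exposed to test chemical for 24 h; MIG measured by ELISA. Bidirectional curve fitting against DMSO negative control as activity baseline.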

[8] = read-out: Matrix Metallopeptidase 1 (MMP1), MMP1 (gene 4312); assay: BSK_hDFCGF_MMP1: BioMAP Diversity Plus: hDFCGF Assay for Matrix Metallopeptidase 1 (MMP1) Biomarker Activity (AID 2283064); conditions: primary human foreskin fibroblasts; actives raise or lower the signal
How it was run: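 ELISA read-out of MMP1 from human foreskin fibroblasts (primary skin cells), 24 h post-dose. Gain or loss of signal was fitted bidirectionally versus DMSO negative control; cytotoxicity was checked by SRB in parallel cultures.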

[9] = read-out: Vascular cell adhesion molecule 1 (VCAM1), VCAM1 (gene 7412); assay: BSK_hDFCGF_VCAM1: BioMAP Diversity Plus: hDFCGF Assay for Vascular cell adhesion molecule 1 (VCAM1) Biomarker Activity (AID 2283065); conditions: primary human foreskin fibroblasts; actives raise or lower the signal;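 for AC50: VCAM-1 protein level quantified by ELISA after 24 h chemical exposure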
How it was run: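 ELISA readout of VCAM-1 on human dermal fibroblast primary cultures, 24 h after chemical exposure. Gain or loss of signal fitted in both directions against DMSO baseline.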

[10] = read-out: Plasminogen activator inhibitor-1 (PAI1), SERPINE1 (gene 5054); assay: BSK_hDFCGF_PAI1: BioMAP Diversity Plus: hDFCGF Assay for Plasminogen activator inhibitor-1 (PAI1) Biomarker Activity (AID 2283066); conditions: primary human foreskin fibroblasts; actives raise or lower the signal
How it was run: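 Human skin fibroblast cultures receive chemical for 24 h before PAI-1 is measured by ELISA; signal changes are fitted bidirectionally against DMSO-treated wells.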

[11] = read-out: Intercellular Adhesion Molecule 1 (ICAM1), ICAM1 (gene 3383); assay: BSK_KF3CT_ICAM1: BioMAP Diversity Plus: KF3CT Assay for Intercellular Adhesion Molecule 1 (ICAM1) Biomarker Activity (AID 2283067); conditions: primary human keratinocytes with fibroblasts; actives raise or lower the signal
How it was run: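 Cell-surface ICAM-1 was measured by ELISA 24 h after dosing primary human skin keratinocytes co-cultured with fibroblasts. Parallel SRB staining tracked overt cytotoxicity. Gain or loss of signal was fitted relative to DMSO.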

[12] = read-out: Interferon-gamma inducible Protein 10 (IP10), CXCL10 (gene 3627); assay: BSK_KF3CT_IP10: BioMAP Diversity Plus: KF3CT Assay for Interferon-gamma inducible Protein 10 (IP10) Biomarker Activity (AID 2283068); conditions: primary human keratinocytes with fibroblasts; actives raise or lower the signal
How it was run: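 Signal is secreted/surface IP-10 by ELISA in a human primary skin co-culture of keratinocytes and foreskin fibroblasts, taken 24 h post-dosing; DMSO served as negative control.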

[13] = BSK_KF3CT_SRB: Viability Assessment in the BioMAP Diversity Plus: KF3CT Assay (AID 2283069); conditions: primary human keratinocytes with fibroblasts;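 note: total protein by sulforhodamine B staining as a cytotoxicity measure; read 24 h after compound addition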
How it was run: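 SRB read-out at 560 nm (0.1% stain, TCA-fixed cells) gauges overt cytotoxicity in a human skin keratinocyte–fibroblast co-culture 24 h post-dosing. Signal change was fitted bidirectionally relative to DMSO control.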

[14] = read-out: Interleukin-1 alpha (IL1a), IL1A (gene 3552); assay: BSK_KF3CT_IL1a: BioMAP Diversity Plus: KF3CT Assay for Interleukin-1 alpha (IL1a) Biomarker Activity (AID 2283070); conditions: primary human keratinocytes with fibroblasts; actives raise or lower the signal
How it was run: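 Primary skin co-culture (keratinocytes, foreskin fibroblasts), 24 h exposure; ELISA for IL-1a; bidirectional curve fit vs DMSO.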

[15] = read-out: TIMP metallopeptidase inhibitor 2 (TIMP2), TIMP2 (gene 7077); assay: BSK_KF3CT_TIMP2: BioMAP Diversity Plus: KF3CT Assay for TIMP metallopeptidase inhibitor 2 (TIMP2) Biomarker Activity (AID 2283071); conditions: primary human keratinocytes with fibroblasts; actives raise or lower the signal
How it was run: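 Measurements come from ELISA detection of TIMP-2 at 24 hours in a dosed human keratinocyte and foreskin fibroblast co-culture. DMSO serves as negative control and baseline.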

[16] = read-out: Transforming growth factor beta 1 (TGFb1), TGFB1 (gene 7040); assay: BSK_KF3CT_TGFb1: BioMAP Diversity Plus: KF3CT Assay for Transforming growth factor beta 1 (TGFb1) Biomarker Activity (AID 2283072); conditions: primary human keratinocytes with fibroblasts; actives raise or lower the signal
How it was run: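 TGF-b1 ELISA on a 24 h dosed co-culture of human keratinocytes and foreskin fibroblasts; cytotoxicity tracked in parallel cultures by SRB staining.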

[17] = read-out: Matrix Metallopeptidase 9 (MMP9), MMP9 (gene 4318); assay: BSK_KF3CT_MMP9: BioMAP Diversity Plus: KF3CT Assay for Matrix Metallopeptidase 9 (MMP9) Biomarker Activity (AID 2283074); conditions: primary human keratinocytes with fibroblasts; actives raise or lower the signal;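 for AC50: MMP9 protein level quantified by ELISA in the co-culture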
How it was run: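 ELISA read-out of MMP-9 at 24 h post-dosing in a co-culture of human skin keratinocytes and foreskin fibroblasts. Gain or loss of signal was fitted in both directions against DMSO.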

[18] = read-out: CD40, CD40 (gene 958); assay: BSK_LPS_CD40: BioMAP Diversity Plus: LPS Assay for CD40 Biomarker Activity (AID 2283076); conditions: primary human HUVEC with PBMC; actives raise or lower the signal
How it was run: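 In the LPS system of human endothelial cells with peripheral blood mononuclear cells, CD40 levels were read by ELISA 24 h post-treatment. Signal changes in either direction were fitted against the DMSO baseline, with parallel SRB protein staining.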

[19] = read-out: E-selectin (Homo sapiens) (UniProt P16581); assay: BSK_LPS_Eselectin: BioMAP Diversity Plus: LPS Assay for Eselectin Biomarker Activity (AID 2283077); conditions: primary human HUVEC with PBMC; actives raise or lower the signal
How it was run: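 E-selectin ELISA on LPS-stimulated endothelial cell/PBMC co-cultures, read 24 h post-treatment; gains and losses fitted against DMSO. Parallel SRB staining (0.1% SRB after 10% TCA fixation, 560 nm) flags overt cytotoxicity.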

[20] = read-out: Interleukin-8 (IL8), CXCL8 (gene 3576); assay: BSK_LPS_IL8: BioMAP Diversity Plus: LPS Assay for Interleukin-8 (IL8) Biomarker Activity (AID 2283078); conditions: primary human HUVEC with PBMC; actives raise or lower the signal
How it was run: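 ELISA read-out of IL-8 after 24 h chemical treatment of LPS-activated endothelial/PBMC human primary co-cultures. Changes either up or down relative to DMSO; overt cytotoxicity checked by sulforhodamine B staining in parallel wells.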

Measured: AC50

Chain of E-selectin (Homo sapiens) (P16581 whole entry, looked up): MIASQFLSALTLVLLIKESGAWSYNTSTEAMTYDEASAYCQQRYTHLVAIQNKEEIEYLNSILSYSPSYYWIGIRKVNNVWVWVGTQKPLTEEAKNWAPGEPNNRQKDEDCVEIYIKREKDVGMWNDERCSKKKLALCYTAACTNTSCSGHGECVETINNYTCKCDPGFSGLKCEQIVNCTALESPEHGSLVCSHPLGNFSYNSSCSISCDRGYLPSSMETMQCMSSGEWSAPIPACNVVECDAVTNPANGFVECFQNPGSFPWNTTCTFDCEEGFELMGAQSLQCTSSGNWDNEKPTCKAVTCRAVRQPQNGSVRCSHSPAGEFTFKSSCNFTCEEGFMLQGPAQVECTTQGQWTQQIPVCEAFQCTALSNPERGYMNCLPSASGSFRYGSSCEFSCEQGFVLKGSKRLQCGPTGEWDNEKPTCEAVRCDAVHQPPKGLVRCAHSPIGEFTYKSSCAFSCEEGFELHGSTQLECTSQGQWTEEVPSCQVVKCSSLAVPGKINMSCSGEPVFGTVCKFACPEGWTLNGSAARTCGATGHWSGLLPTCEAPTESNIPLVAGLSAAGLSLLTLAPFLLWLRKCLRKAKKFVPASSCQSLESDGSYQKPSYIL

CCCCCCCCCCCCCCCC[N+](C)(C)CC
inactive: [2]
active: [1] 0.447 µM | [3] 0.484 µM | [4] 1.49 µM | [5] 1.28 µM | [6] 1.89 µM | [7] 3.45 µM | [8] 4.94 µM | [9] 1.82 µM | [10] 1.53 µM | [11] 4.6 µM | [12] 2.96 µM | [13] 5.14 µM | [14] 3.23 µM | [15] 2.15 µM | [16] 7.9 µM | [17] 1.68 µM | [18] 3.07 µM | [19] 5.7 µM | [20] 8.09 µM

O=C(Cl)c1cc(C(=O)Cl)cc(C(=O)Cl)c1
active: [1] 21.4 µM | [3] 3.77 µM | [4] 13.6 µM | [5] 26.4 µM | [6] 13.7 µM | [7] 16.1 µM | [8] 31.9 µM | [9] 15.2 µM | [10] 29.8 µM | [11] 30.8 µM | [12] 35 µM | [13] 33.2 µM | [14] 33.8 µM | [15] 25.2 µM | [16] 28.2 µM | [17] 32.3 µM | [18] 15.2 µM | [19] 31.2 µM | [20] 28.8 µM
inactive: [2]

C=CC=CC=CCCCCC
active: [1] 7.41 µM | [3] 7.28 µM
inactive: all other assays above
